CYP2C9 inhib: blockers of cytochrome P450 2C9 activity – biochemical, luminescence, ADME assay, primary screen; P11712; CYP2C9 Supersomes, luciferin-H conversion; inhibition, % at 5 µM; 20% of 96,000 active; AID 777, 2007;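 active = blocking of liver enzyme CYP2C9 beyond about 50% at 5 µM, limit read from the data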
Target sequence (P11712 whole entry, looked up): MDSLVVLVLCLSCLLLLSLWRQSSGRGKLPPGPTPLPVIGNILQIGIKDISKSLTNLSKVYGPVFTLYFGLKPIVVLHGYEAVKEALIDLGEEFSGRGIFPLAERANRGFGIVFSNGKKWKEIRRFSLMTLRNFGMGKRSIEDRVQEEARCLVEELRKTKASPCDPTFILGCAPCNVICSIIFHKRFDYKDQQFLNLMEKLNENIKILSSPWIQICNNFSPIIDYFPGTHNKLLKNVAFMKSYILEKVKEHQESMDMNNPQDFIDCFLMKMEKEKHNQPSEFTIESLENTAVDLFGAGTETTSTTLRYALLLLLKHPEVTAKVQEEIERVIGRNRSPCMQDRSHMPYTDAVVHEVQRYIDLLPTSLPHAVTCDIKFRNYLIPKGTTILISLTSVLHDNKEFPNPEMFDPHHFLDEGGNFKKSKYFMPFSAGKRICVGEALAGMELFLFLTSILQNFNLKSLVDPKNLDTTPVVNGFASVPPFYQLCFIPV
PostGolgi ctrl: growth inhibition of yeast control strain, primary screen, counter-screen for post-Golgi transport modulator project; 5% of 98,000 active; inhibition, % at 10 µM; efflux-deficient yeast background strain, growth absorbance A615, 16 h
CYP2C9 act: human CYP2C9 activators, primary screen, biochemical, luminescence | Cytochrome P450 2C9 (Homo sapiens), P11712 | recombinant CYP2C9, luciferin-H conversion; hits give high values; factor 1 = untreated enzyme, 0 = blocked | activation factor at 5 µM | 1.4% of 96,000 active | AID 1024, 2008;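 active = activation factor of 2 or more for CYP2C9 at a 5 µM dose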
CYP2C19 act: human CYP2C19 activators, primary screen, biochemical, luminescence | recombinant CYP2C19, luciferin-H EGE luminescence; hits give high values; 0 = fully inhibited enzyme, 1 = untreated enzyme | AID 1025, 2008 | activation factor at 5 µM | 96,000 tested, under 10 active;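 active = activation factor of at least 2 at 5 µM in the primary screen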
PostGolgi yeast: phenotypic screen on post-Golgi transport, primary screen. post-Golgi transport phenotypic cell assay. inhibition, % at 10 µM. 0.9% of 98,000 active. AID 739, 2007;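 also: yeast cells grown in 1536-well plates; yeast grown about 18 h at 30C before absorbance read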
CYP2C19 inhib: blockers of cytochrome P450 2C19 activity – biochemical, luminescence, ADME assay, primary screen; CYP2C19 Supersomes, luciferin-H EGE luminescence, 30 min; inhibition, % at 5 µM; 21% of 96,000 active;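 active = CYP2C19 inhibition above a set limit at 5 µM in the primary screen, cut at about 50% in these data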
Large screens that a line does not name were inactive. Shown are actives, neighbours in structure and some others; about 32% of the full set was active somewhere. Rule as the data show it, unless noted: active = inhibition above about 30%; inactive = the rest.

O=C(c1ccc(N2CN(C(=O)c3ccco3)c3nc4ccccc4nc32)cc1)N1CCOCC1	none
CC(=O)N1N=C(c2cccc(Cl)c2)OC1c1ccc(C(C)C)cc1 (stereo not given)	CYP2C9 inhib 88, PostGolgi ctrl 35, CYP2C19 inhib 83
O=C1/C(=C/c2cccs2)SC(=S)N1c1ccccc1	none
Cc1ccc(Cn2ccc(NC(=O)c3cc(-c4ccc5c(c4)OCO5)on3)n2)cc1	PostGolgi ctrl 35
O=C(Nc1ccccc1)c1cc(N2CCOCC2)nc2ccccc12	CYP2C9 inhib 51
O=c1cc(N2CCc3ccccc3C2)[nH]c(=O)n1Cc1ccc(F)cc1	none (no result: CYP2C9 inhib, CYP2C9 act, CYP2C19 act, CYP2C19 inhib)
N#Cc1cn(CC(=O)NCC2CCCO2)c2ccccc12 (stereo not given)	none
Cc1ccccc1Cn1ccc(NC(=O)c2cnn3c2NC(c2ccccc2)CC3C(F)(F)F)n1 (stereo not given)	CYP2C9 inhib 96, PostGolgi ctrl 37, CYP2C19 inhib 67
CC(=O)c1c(C)n(C)c2ccc(OC(=O)c3ccco3)cc12	none
Nc1cc(N)nc(SCCOc2ccccc2)n1	none
Cc1noc(C)c1C(=O)OCC(=O)c1ccc[nH]1	CYP2C9 inhib 84.8
N#Cc1c(-c2ccccc2)ccn(Cc2cccc(Cl)c2)c1=O	CYP2C9 inhib 51, CYP2C19 inhib 77
CCOc1ccccc1NC(=O)CSc1nc2cccnc2n1C	CYP2C19 inhib 66
CCCn1c(SCC(=O)Nc2nonc2C)nnc1-c1ccoc1C	CYP2C19 inhib 54
COc1ccccc1OCCSc1nc2ccccc2c(=O)[nH]1	CYP2C19 inhib 59
COc1ccc(OCCc2nnc(N)s2)cc1	none
CC1CCC(NC(=O)CN2C(=O)C3CCCN3c3ncc(Cl)cc32)CC1 (stereo not given)	none
Cc1noc(NS(=O)(=O)c2ccc(NC(=O)CSc3nc4c(cc3C#N)CCCCC4)cc2)c1C	none
Cc1ccc(C(N)=S)c(C)c1	none (no result: CYP2C9 inhib, CYP2C9 act, CYP2C19 act, CYP2C19 inhib)
CC1CCCC(C)N1C(=O)CSc1nnc(-c2cccs2)o1 (stereo not given)	CYP2C19 inhib 84.2
Cc1nn(-c2ccccc2)c(C)c1/C=N/n1c(-c2ccc(C(C)(C)C)cc2)n[nH]c1=S	CYP2C9 inhib 82
Cn1cc(S(=O)(=O)CC(=O)N2CCc3ccccc32)c2ccccc21	CYP2C19 inhib 66.9
O=S(=O)(CCOc1ccccc1)c1nc2ccccc2[nH]1	CYP2C19 inhib 73
O=C(CN1/C(=C(/O)c2ccccc2)C(=O)c2ccccc2S1(=O)=O)c1ccccc1	none
CC1=CC2=NC(=O)CC(C)(C(=O)N(CC(=O)NC(C)(C)C)Cc3cccs3)N2C=C1 (stereo not given)	none
COC(=O)c1ccccc1NC(=O)C1CC(=O)N(C2CCCCC2)C1 (stereo not given)	CYP2C9 inhib 58.8, CYP2C19 inhib 66.1
CC(=O)c1c(C)n(CC(=O)NCc2ccc3c(c2)OCO3)c2ccccc12	CYP2C9 inhib 59.4, CYP2C19 inhib 74.9
CCOC(=O)c1c(OCC)[nH]c2ccc(O)cc12	none
O=C1CC(N2CCC(c3nc4ccccc4s3)CC2)C(=O)N1 (stereo not given)	none
Cc1ccc(N2CCN(CCc3nc4cc(NS(C)(=O)=O)ccc4n3C)CC2)cc1	none
C/C(CC(O)c1ccc2ccccc2n1)=N/O (stereo not given)	none
Clc1ccc(OCc2nc(-c3ccncc3)no2)cc1	CYP2C9 inhib 94.6, CYP2C19 inhib 95.4
CCS(=O)(=O)C(=C(Nc1ccc(OC)cc1)Nc1ccc(OC)cc1)S(=O)(=O)CC	none
CCCN(CCC)S(=O)(=O)c1ccc(NC(=O)Cc2cccs2)cc1	CYP2C9 inhib 84, CYP2C19 inhib 50
Cc1ccccc1NC(=O)c1sc2nc3c(c(-c4ccco4)c2c1N)CCC3	none
Cc1occc1-c1nnc(SCC(=O)NCCc2ccccc2)n1C(C)c1ccccc1 (stereo not given)	CYP2C9 inhib 84
O=C1NC(=S)N/C1=C/c1cc([N+](=O)[O-])ccc1O	none
COc1ccccc1-c1cc(C(=O)N/N=C/c2sccc2C)c2ccccc2n1	CYP2C9 inhib 75, PostGolgi ctrl 48
N#Cc1cc(C#N)c(N2CCN(c3cccc(Cl)n3)CC2)nc1N	PostGolgi ctrl 58, CYP2C19 inhib 98
CC(=O)N=c1cccc(NC(C)=O)n1O	none
CS(=O)CCC(NS(=O)(=O)c1ccccc1)C(=O)O (stereo not given)	none
